Assay outcomes deposited in PubChem by National Center for Advancing Translational Sciences (NCATS).
NPC1 prom act: qHTS Assay for NPC1 Promoter Activators | Huh7 NPC1 promoter luciferase reporter, 24 h | Potency, µM (top dose mostly 9.22 µM), for inactives: at the top dose activation, actives largely listed as activators | 320,000 compounds, 2.4% hits; note: % of control where 0% means no effect; nearly all actives have a fitted effect of over 60% in size
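Stable NPC1-promoter luciferase Huh7 line; cpd (DMSO) 24 h, 37 °C, 5% CO2; Amplite luciferase reagent 10 min RT; luminescence readout. qHTS format.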
SMN2 splice up: qHTS Assay for Enhancers of SMN2 Splice Variant Expression. 210,000 compounds, 2.8% hits. HEK293 SMN2-luciferase splicing reporter, luminescence, 30-36 h. Potency, µM (doses to about 46.1 µM), without a hit: at the top dose activity change, positive = activation, most hits filed as activators; note: % of control where 0% means no effect; nearly all actives have a fitted effect of over 55% in size
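HEK293 cells carry an SMN2 […]–luciferase reporter in which exon 7 inclusion puts luciferase in frame. Cells were plated 10-12 h before compound addition, then incubated 30-36 h at 37C. ONE-Glo luminescence was read; sodium butyrate at 4.5 mM final served as control.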
ELG1 genotoxic: qHTS screen for small molecules that induce genotoxicity in human embryonic kidney (HEK293T) cells expressing luciferase-tagged ELG1; HEK293T ELG1-luciferase reporter, luminescence, 16 h; 330,000 compounds, 1.3% hits; Potency, µM (highest dose often 46 µM), for inactives: at the top dose activity change, positive = activation, actives largely listed as activators; AID 504466, 2011; note: % of control where 0% means no effect; nearly all actives have a fitted effect of over 60% in size
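HEK293T cells expressing luciferase-tagged ELG1 were exposed to compound or DMSO vehicle for 16 hr at 37 °C and 5% CO2. Luciferase activity was then measured with ONE-Glo after 30 min at room temperature.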
FLuc counter: qHTS profiling assay for firefly luciferase inhibitor/activator using purifed enzyme and Km concentrations of substrates (counterscreen for miR-21 project) | Luciferin 4-monooxygenase (Photinus pyralis), P08659 | purified FLuc, Km substrates, luminescence inhibition | Potency, µM (doses to about 57.5 µM), without a hit: at the top dose activity change, negative = inhibition, hits mostly inhibitors | 360,000 compounds, 6.9% hits | AID 588342, 2011;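 note: plate controls were vehicle for no effect and reference inhibitor for full effect; nearly all actives have a fitted effect of over 55% in size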
Target sequence (P08659 whole entry, looked up): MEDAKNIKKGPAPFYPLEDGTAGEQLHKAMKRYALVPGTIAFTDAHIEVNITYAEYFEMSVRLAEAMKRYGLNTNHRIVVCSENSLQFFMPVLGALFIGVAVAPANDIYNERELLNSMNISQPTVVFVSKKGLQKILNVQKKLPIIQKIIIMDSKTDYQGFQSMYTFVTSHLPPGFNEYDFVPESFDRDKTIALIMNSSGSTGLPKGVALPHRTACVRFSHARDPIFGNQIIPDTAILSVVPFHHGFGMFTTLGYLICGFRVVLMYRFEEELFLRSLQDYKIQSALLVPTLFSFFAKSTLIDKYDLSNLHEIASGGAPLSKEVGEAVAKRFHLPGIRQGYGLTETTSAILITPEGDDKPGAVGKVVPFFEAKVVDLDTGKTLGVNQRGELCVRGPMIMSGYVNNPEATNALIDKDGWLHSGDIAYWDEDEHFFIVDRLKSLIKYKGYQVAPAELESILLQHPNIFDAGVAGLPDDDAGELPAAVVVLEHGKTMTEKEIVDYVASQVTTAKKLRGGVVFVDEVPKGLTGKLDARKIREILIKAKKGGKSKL
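Biochemical qHTS of compounds, final roughly 60 µM downward over six points, against 10 nM purified firefly luciferase using Km concentrations of substrates (10 uM D-luciferin, 10 uM ATP) in Tris acetate pH 7.5 buffer; luminescence output.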
KinaseGlo FLuc: Counterscreen for Luciferase (Kinase-Glo TM) Inhibition; Luciferin 4-monooxygenase (Photuris pensylvanica), Q27757; Kinase-Glo luciferase, ATP luminescence, 8 min; Potency, µM (doses to about 38.3 µM), without a hit: at the highest dose activity change, negative = inhibition, usual class: inhibitors; 200,000 compounds, 0.28% hits; note: % is set by controls: 0 for no effect and ±100 for the full control effect; nearly all actives have a fitted effect of over 60% in size
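Light output from Kinase-Glo luciferase with luciferin and 10 uM ATP in 50 mM imidazole pH 7.2, KCl, MgCl2, Tween 20, BSA; compound pin-delivered, 8-min ambient incubation, then luminescence read.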
Rab9 promoter act: qHTS Assay for Rab9 Promoter Activators | Potency, µM (doses to about 9.22 µM), without a hit: at the top dose activation, negative = inhibition, most hits filed as activators | Huh7 Rab9 promoter-luciferase reporter, luminescence, 24 h | 320,000 compounds, 2.8% hits; note: % of control where 0% means no effect; nearly all actives have a fitted effect of over 60% in size
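Quantitative HTS format; Huh7 Rab9-luciferase reporter cells (1500/well) receive compound 2 h post-plating, incubate 24 h at 37 °C, then get luciferase reagent for 10 min before luminescence reading.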
* = called active by the depositor; ? = inconclusive; . = not tested or not shown; [ ] = remark or other dose. A selection: hits, their analogues and other compounds. The true share with any hit is near 7.3%. Calls come from the whole dose curve; as a rule, active = well fitted curve in the direction sought with a large enough effect; inconclusive = small, poorly fitted or top-dose-only effect, or another doubt; inactive = no such curve, though single readings can be large; an effect the other way counts as inactive or inconclusive. Potency is the fitted concentration of half-maximal effect.

SMILES	NPC1 prom act	SMN2 splice up	ELG1 genotoxic	FLuc counter	KinaseGlo FLuc	Rab9 promoter act
COc1ccccc1OCC(=O)Nc1ccc2c(c1)OCCO2	?	.	?	16.9µM*	.	?
O=C(CCCN1C(=O)c2cccc3cccc(c23)C1=O)NC1CCS(=O)(=O)C1 (stereo unspecified)	0.9%	.	-9.3%	4.78µM*	-0.7%	2.7%
COc1ccc(-c2cc3ccc(O)cc3oc2=O)cc1	1.26µM*	.	8.2µM*	4.78µM*	.	3.16µM*
Cc1ccc(-c2nc(CS(=O)CC(=O)N3CCN(c4ccc(Cl)cc4)CC3)c(C)o2)cc1 (stereo unspecified)	.	.	.	-15.1%	.	.
CC(C)(C)n1ncc2c(=O)n(Cc3cccc(C(F)(F)F)c3)cnc21	.	.	.	-9.2%	.	.
COc1ccc(OC)c(-c2csc(NC(=O)c3ccc(F)cc3)n2)c1	?	.	7.3%	10.7µM*	.	6.5%
CCCCNC(=O)C1CC(c2cccc([N+](=O)[O-])c2)=NO1 (stereo unspecified)	2.82µM*	?	?	10.7µM*	-4.2%	2.82µM*
CN(Cc1ccccc1)Cc1c(O)ccc2ccccc12	-0.7%	.	-2.6%	26.9µM*	.	0.5%
COc1cc(OC)cc(C(=O)Nn2c(C)nc3ccccc3c2=O)c1	-0.4%	13.1%	-1.5%	5.9%	-3.0%	-5.4%
COc1cc(/C=N/NC(=O)c2ccc3nc[nH]c3c2)ccc1O	-6.0%	.	-0.6%	?	.	-8.8%
O=C(Nc1ccc2c(c1)oc1ccccc12)C1CC1	3.98µM*	?	?	5.36µM*	2.2%	2.51µM*
COc1cccc(CNC(=O)CN2C(=O)N(c3ccc(C)cc3C)S(=O)(=O)c3ccccc32)c1OC	.	.	.	-2.3%	.	.
CC(=O)c1cccc(N=Nc2c(C)[nH]c3ccccc23)c1	2.3%	3.6%	6.4%	23.9µM*	-2.8%	4.1%
CCOC(=O)C(=Cc1ccc(OCc2ccc([N+](=O)[O-])cc2)c(OC)c1)C(=O)OCC	-3.1%	-12.8%	-8.8%	15.1µM*	2.6%	-2.3%
O=C(CSc1nccn1Cc1ccco1)Nc1ccc(F)cc1	-3.1%	.	?	-13.0%	.	3.0%
Cc1noc(C)c1COC(=O)c1ccc(-c2nc3ccccc3s2)s1	?	10µM*	7.31µM*	5.36µM*	-1.7%	3.55µM*
COc1cc(/C=C(/C#N)c2nc3ccccc3c(=O)[nH]2)ccc1O	11.5%	5.1%	4.5%	8.49µM*	-1.8%	6.4%
Cc1cc2c(cc1S(=O)(=O)Nc1cccc(C#N)c1)OCC(=O)N2	.	.	.	-4.4%	.	.
O=C(N/N=C/c1cc([N+](=O)[O-])ccc1O)c1ccc2c(c1)OCCO2	-9.1%	-95.9%	?	?	-1.0%	-10.6%
Cc1ccc(N/C=C/C(=O)c2sc(-c3ccccc3)nc2C)cc1	-1.8%	-12.0%	-3.6%	6.01µM*	-1.1%	1.6%
COc1ccc(/C=N/N=C(\N)c2nonc2N)cc1	0.631µM*	4.47µM*	0.731µM*	2.13µM*	10µM*	0.398µM*
COc1ccc(CN(C)C(=O)c2cc(-c3ccccc3)nc3ccc(C)cc23)c(OC)c1OC	-3.8%	.	-19.2%	?	.	?
O=C(O)c1ccc(N/N=C2/CCCc3ccccc32)cc1	3.16µM*	.	?	9.53µM*	.	2.51µM*
O=C(CSc1nnc(-c2c[nH]c3ccccc23)n1CC1CCCO1)Nc1ccc2c(c1)OCCO2 (stereo unspecified)	6.8%	16.7%	-0.2%	-17.3%	-0.7%	1.1%
Cc1cccc(S(=O)(=O)Nc2ccc(-c3nc4ccc(C)cc4s3)cc2)c1	2.82µM*	11.2µM*	?	3.01µM*	-1.4%	2.82µM*
SMILES	NPC1 prom act	SMN2 splice up	ELG1 genotoxic	FLuc counter	KinaseGlo FLuc	Rab9 promoter act
C/C(=N\O)c1ccc2c3c([nH]c2c1)CCCC3	?	?	?	10.7µM*	-1.0%	?
COC(=O)c1ccc2c(c1)C(C)(C)C(/C=C/c1ccc(OC)c(OC)c1OC)=[N+]2C	-46.3%	-77.1%	-1.9%	?	-5.1%	-51.6%
COc1ccc(CNC(=O)c2cc(-c3ccc(OC)cc3)on2)cc1	.	-9.7%	.	4.8%	.	.
Fc1cccc(Cl)c1Cn1nnc(-c2ccc3c(c2)OCO3)n1	?	12.6µM*	?	12µM*	5.0%	?
COCCn1c(SCC(=O)Nc2ccc(Br)cc2)nc2c([nH]c3ccccc32)c1=O	.	.	.	1.4%	.	.
CCn1c(SCC(=O)Nc2ccc3c(c2)OCCO3)nnc1C1CC1	-2.6%	.	1.5%	15.1µM*	.	-2.6%
Cc1c(NC(=O)c2ccc3c(c2)OCO3)cccc1-c1nc2ccccc2s1	4.8%	-10.7%	3.8%	3.38µM*	-4.7%	2.6%
C=CCC(O)c1ccccc1 (stereo unspecified)	.	-1.1%	.	.	-0.7%	.
Cn1cc(S(=O)(=O)c2ccccc2)c(=O)c2cc(F)c(N3CCCCCC3)cc21	.	.	.	-0.1%	.	.
COc1ccc(N2CCN(Cc3nc4c(c(=O)[nH]c(=O)n4C)n3Cc3ccccc3F)CC2)cc1	.	-8.8%	.	4.6%	.	.
COc1ccc(OCc2cc(C(=O)NCCN3CCCC(O)C3)no2)c(Cl)c1 (stereo unspecified)	1.9%	.	2.6%	?	.	-2.1%[1.84 µM]
CCCCn1c(/N=C/c2ccc3c(c2)OCO3)nc2ccccc21	-3.4%	18.2%	-2.6%	8.49µM*	-3.6%	1.6%
O=C1C=CC(=O)c2c(O)c(Cl)c(Cl)c(O)c21	.	-14.5%	.	.	-9.2%	.
Cc1ccccc1OCc1nnc(SCC(=O)Nc2ccc3c(c2)oc2ccccc23)n1C	23.8%	?	?	-12.9%	1.0%	27.9%
COc1ccc(OC)c(-c2csc(NC(=O)Cc3cc(OC)c(OC)c(OC)c3)n2)c1	-7.8%	.	-21.0%	3.7%	.	-3.5%
COc1ccc(NC(=O)CSc2nccn2Cc2ccco2)c(OC)c1	21.1%	.	?	19µM*	.	?
COc1ccc(/C=C(\C#N)c2nc3ccccc3[nH]2)cc1O	?	.	?	9.53µM*	.	?
O=C(CNC(=O)c1ccccn1)N/N=C/c1ccccc1	-2.0%	7.3%	1.4%	?	-0.9%	-1.4%
COc1cccc(/C=N/NC(=O)c2cc(-c3ccccn3)nc3ccccc23)c1O	-33.7%	.	5.1%	?	.	-33.0%
Cc1ccc(Cl)cc1N(C)C(=O)c1noc2c1CCCCC2	.	.	.	-8.1%	.	.
Cc1[nH]c2ccccc2c1/C=N/Nc1nc(Nc2ccccc2)nc(N2CCOCC2)n1	13.2%	-8.0%	-10.2%	4.78µM*	-1.7%	0.2%
CCCc1nnc(NC(=O)c2cc3ccccc3oc2=O)s1	7.6%	11.6%	5.8%	-0.2%[2.3 µM]	-1.5%	1.7%
COc1ccc(CC(=O)NCCc2sc(-c3ccc(Cl)cc3)nc2C)cc1OC	.	.	.	-13.4%	.	.
COc1ccc(N2CCN(C(=O)c3cc4ccccc4o3)CC2)cc1	10.3%	.	5.8%	-0.8%	.	-4.6%
Cn1c(=O)oc2cc(S(=O)(=O)NC(Cc3ccccc3)C(=O)Nc3ccc(F)c(Cl)c3)ccc21 (stereo unspecified)	.	4.8%	.	-2.2%	.	.
